Measurements from PMC4081100, “A DNA-binding-site landscape and regulatory network analysis for NAC transcription factors in Arabidopsis thaliana”.

Legend:
Assay in all cases: universal protein binding microarray (PBM); transcription factors of Arabidopsis thaliana; high values mean tight binding
GST-ANAC092(1-176) = target: T1, GST-ANAC092(1-176) (Arabidopsis thaliana, UniProt Q9FKA0 1-176); settings: protein: recombinant; tags: GST; chain copies: 2; dsDNA, one strand shown
T1 sequence: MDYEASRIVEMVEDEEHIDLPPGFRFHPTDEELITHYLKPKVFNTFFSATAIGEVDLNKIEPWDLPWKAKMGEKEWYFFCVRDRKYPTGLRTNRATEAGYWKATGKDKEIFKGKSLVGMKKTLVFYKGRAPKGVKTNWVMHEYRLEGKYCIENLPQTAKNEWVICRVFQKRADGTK
In short: (§1)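 For zinc-finger proteins, zinc acetate was added while GST-tagged NAC-domain, full-length or DNA-binding-domain proteins were induced in cells. Purification used glutathione–Sepharose 4B, and quantification used A280 or anti-GST western blot. Custom all-10-mer Agilent 4 × 180K arrays, made double-stranded by primer extension, each received a protein at 200 to 500 nM final in duplicate. Scoring covered gapped and ungapped 8-mers, with binding given as the normalised enrichment score (E-score).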

GST-NTL6(1-168) = GST-NTL6(1-168) (Arabidopsis thaliana, UniProt Q9SCK6 1-168); settings: protein: recombinant; tags: GST; chain copies: 2; dsDNA, one strand shown
GST-NTL6(1-168), sequence (Q9SCK6 1-168): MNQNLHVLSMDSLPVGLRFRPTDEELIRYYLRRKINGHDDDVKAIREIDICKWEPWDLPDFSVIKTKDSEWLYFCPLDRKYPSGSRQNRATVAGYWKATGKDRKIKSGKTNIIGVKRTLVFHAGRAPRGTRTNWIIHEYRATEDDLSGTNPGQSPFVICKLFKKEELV
In short: as §1

GST-ANAC055(1-171) = target: T2, GST-ANAC055(1-171) (Arabidopsis thaliana, UniProt Q9LDY8 1-171); settings: protein: recombinant; tags: GST; chain copies: 2; dsDNA, one strand shown
T2 sequence: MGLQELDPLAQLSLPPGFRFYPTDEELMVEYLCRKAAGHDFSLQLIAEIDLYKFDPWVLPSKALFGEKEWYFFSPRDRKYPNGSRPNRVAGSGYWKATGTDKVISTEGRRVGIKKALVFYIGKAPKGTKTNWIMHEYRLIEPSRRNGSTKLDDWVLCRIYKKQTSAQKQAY
In short: as §1

GST-ATAF1 NAC domain = target: T3, GST-ATAF1 NAC domain (Arabidopsis thaliana, UniProt Q39013 7-158); settings: protein: recombinant; tags: GST; chain copies: 2; dsDNA, one strand shown
T3 sequence: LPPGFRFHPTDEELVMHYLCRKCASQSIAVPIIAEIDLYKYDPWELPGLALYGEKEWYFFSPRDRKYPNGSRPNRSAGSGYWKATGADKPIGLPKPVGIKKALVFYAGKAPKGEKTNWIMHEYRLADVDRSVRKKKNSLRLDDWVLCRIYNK
In short: as §1

[1] = target: T4, GST-ANAC092(1-285) full length (Arabidopsis thaliana, UniProt Q9FKA0 1-285); settings: protein: recombinant; tags: GST; chain copies: 2; dsDNA, one strand shown
T4 sequence: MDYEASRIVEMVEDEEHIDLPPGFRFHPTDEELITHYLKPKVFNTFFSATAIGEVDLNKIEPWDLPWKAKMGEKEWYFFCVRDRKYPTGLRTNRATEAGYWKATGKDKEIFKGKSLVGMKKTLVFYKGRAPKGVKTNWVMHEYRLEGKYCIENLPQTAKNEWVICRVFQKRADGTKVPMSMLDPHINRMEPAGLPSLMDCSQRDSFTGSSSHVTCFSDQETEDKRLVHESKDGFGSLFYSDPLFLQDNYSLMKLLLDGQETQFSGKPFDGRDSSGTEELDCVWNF
In short: as §1

GST-NAP(1-166) = target: T5, GST-NAP(1-166) (Arabidopsis thaliana, UniProt O49255 1-166); settings: protein: recombinant; tags: GST; chain copies: 2; dsDNA, one strand shown
T5 sequence: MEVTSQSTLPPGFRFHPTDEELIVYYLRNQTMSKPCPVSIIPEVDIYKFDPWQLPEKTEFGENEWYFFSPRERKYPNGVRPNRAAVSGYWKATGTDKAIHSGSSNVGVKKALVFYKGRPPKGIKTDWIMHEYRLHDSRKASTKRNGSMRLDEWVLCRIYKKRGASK
In short: as §1

GST-NST2(1-184) = target: T6, GST-NST2(1-184) (Arabidopsis thaliana, UniProt Q9M274 1-184); settings: protein: recombinant; tags: GST; chain copies: 2; dsDNA, one strand shown
T6 sequence: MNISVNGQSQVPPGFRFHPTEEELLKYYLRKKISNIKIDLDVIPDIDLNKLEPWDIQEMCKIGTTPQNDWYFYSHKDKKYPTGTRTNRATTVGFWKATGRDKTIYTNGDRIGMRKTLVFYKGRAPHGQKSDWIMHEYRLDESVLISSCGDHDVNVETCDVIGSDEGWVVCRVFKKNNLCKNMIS
In short: as §1

GST-NTL8 NAC domain = target: T7, GST-NTL8 NAC domain (Arabidopsis thaliana, UniProt Q9XIN7 14-156); settings: protein: recombinant; tags: GST; chain copies: 2; dsDNA, one strand shown
T7 sequence: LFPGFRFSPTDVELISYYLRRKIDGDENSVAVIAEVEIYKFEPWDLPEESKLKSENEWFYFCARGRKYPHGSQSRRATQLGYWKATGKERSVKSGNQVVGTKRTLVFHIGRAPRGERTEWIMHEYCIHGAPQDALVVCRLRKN
In short: as §1

GST-VND7 NAC domain = target: T8, GST-VND7 NAC domain (Arabidopsis thaliana, UniProt Q9C8W9 9-158); settings: protein: recombinant; tags: GST; chain copies: 2; dsDNA, one strand shown
T8 sequence: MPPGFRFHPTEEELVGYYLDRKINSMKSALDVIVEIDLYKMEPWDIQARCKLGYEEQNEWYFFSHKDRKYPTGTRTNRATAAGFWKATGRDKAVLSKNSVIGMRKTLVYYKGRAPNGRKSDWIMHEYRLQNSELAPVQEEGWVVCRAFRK
In short: as §1

GST-ANAC019 NAC domain = target: T9, GST-ANAC019 NAC domain (Arabidopsis thaliana, UniProt Q9C932 14-162); settings: protein: recombinant; tags: GST; chain copies: 2; dsDNA, one strand shown
T9 sequence: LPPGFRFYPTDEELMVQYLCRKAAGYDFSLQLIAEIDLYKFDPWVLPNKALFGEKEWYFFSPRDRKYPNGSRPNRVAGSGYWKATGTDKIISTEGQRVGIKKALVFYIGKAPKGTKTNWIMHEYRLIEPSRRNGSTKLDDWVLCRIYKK
In short: as §1

GST-WRKY1(266-371) = GST-WRKY1(266-371) (Arabidopsis thaliana, UniProt Q9SI37 266-371); settings: protein: recombinant; tags: GST; dsDNA, one strand shown
GST-WRKY1(266-371), sequence (Q9SI37 266-371): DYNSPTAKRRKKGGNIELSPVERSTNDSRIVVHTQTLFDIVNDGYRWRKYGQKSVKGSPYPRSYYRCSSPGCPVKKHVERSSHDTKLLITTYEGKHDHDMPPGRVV
In short: as §1

GST-VND3 NAC domain = target: T10, GST-VND3 NAC domain (Arabidopsis thaliana, UniProt Q9FH59 12-162); settings: protein: recombinant; tags: GST; chain copies: 2; dsDNA, one strand shown
T10 sequence: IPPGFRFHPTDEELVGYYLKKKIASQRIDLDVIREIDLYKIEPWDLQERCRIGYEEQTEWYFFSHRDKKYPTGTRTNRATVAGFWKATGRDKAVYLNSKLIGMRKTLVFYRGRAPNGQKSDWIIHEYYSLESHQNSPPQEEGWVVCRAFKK
In short: as §1

Sequence: AGGAAACT
- binding signal (GST-ANAC092(1-176)): 0.174 E-score
- binding signal (GST-NTL6(1-168)): 0.227 E-score
- binding signal (GST-ANAC055(1-171)): 0.0635 E-score
- binding signal (GST-ATAF1 NAC domain): 0.0874 E-score
- binding signal [1]: 0.186 E-score
- binding signal (GST-NAP(1-166)): 0.0881 E-score
- binding signal (GST-NST2(1-184)): 0.125 E-score
- binding signal (GST-NTL8 NAC domain): 0.426 E-score
- binding signal (GST-VND7 NAC domain): 0.131 E-score

Sequence: AGTCTTTG
- binding signal (GST-ANAC092(1-176)): 0.0553 E-score
- binding signal (GST-NTL6(1-168)): 0.0583 E-score
- binding signal (GST-ANAC019 NAC domain): 0.0679 E-score
- binding signal (GST-ANAC055(1-171)): 0.0944 E-score
- binding signal (GST-VND7 NAC domain): 0.125 E-score
- binding signal (GST-WRKY1(266-371)): 0.424 E-score

Sequence: ATTCCCTC
- binding signal (GST-NTL6(1-168)): 0.115 E-score
- binding signal (GST-ANAC019 NAC domain): 0.0664 E-score
- binding signal (GST-NTL8 NAC domain): 0.421 E-score
- binding signal (GST-VND7 NAC domain): 0.0536 E-score

Sequence: GAAGTCAA
- binding signal (GST-NTL6(1-168)): 0.104 E-score
- binding signal (GST-ANAC019 NAC domain): 0.0675 E-score
- binding signal (GST-ATAF1 NAC domain): 0.0967 E-score
- binding signal (GST-NTL8 NAC domain): 0.0673 E-score
- binding signal (GST-VND7 NAC domain): 0.0707 E-score
- binding signal (GST-WRKY1(266-371)): 0.482 E-score

Sequence: AGTCAACG
- binding signal (GST-ANAC019 NAC domain): 0.0747 E-score
- binding signal [1]: 0.0699 E-score
- binding signal (GST-NAP(1-166)): 0.0565 E-score
- binding signal (GST-NST2(1-184)): 0.114 E-score
- binding signal (GST-VND3 NAC domain): 0.115 E-score
- binding signal (GST-WRKY1(266-371)): 0.494 E-score

Sequence: CATTTGAC
- binding signal (GST-ANAC055(1-171)): 0.0579 E-score
- binding signal (GST-ATAF1 NAC domain): 0.0746 E-score
- binding signal (GST-NST2(1-184)): 0.0611 E-score
- binding signal (GST-VND3 NAC domain): 0.105 E-score
- binding signal (GST-WRKY1(266-371)): 0.462 E-score

Sequence: ATTAGTCA
- binding signal (GST-ANAC055(1-171)): 0.0956 E-score
- binding signal (GST-ATAF1 NAC domain): 0.109 E-score
- binding signal (GST-VND3 NAC domain): 0.135 E-score
- binding signal (GST-WRKY1(266-371)): 0.404 E-score

Sequence: AATTGACC
- binding signal (GST-ANAC055(1-171)): 0.0684 E-score
- binding signal (GST-ATAF1 NAC domain): 0.176 E-score
- binding signal (GST-NST2(1-184)): 0.0795 E-score
- binding signal (GST-NTL8 NAC domain): 0.0822 E-score
- binding signal (GST-VND3 NAC domain): 0.115 E-score
- binding signal (GST-WRKY1(266-371)): 0.47 E-score

Sequence: AGAGGTAA
- binding signal (GST-ANAC092(1-176)): 0.145 E-score
- binding signal (GST-NTL6(1-168)): 0.237 E-score
- binding signal (GST-ANAC019 NAC domain): 0.0713 E-score
- binding signal (GST-ANAC055(1-171)): 0.0996 E-score
- binding signal (GST-ATAF1 NAC domain): 0.106 E-score
- binding signal (GST-NAP(1-166)): 0.0742 E-score
- binding signal (GST-NTL8 NAC domain): 0.427 E-score
- binding signal (GST-VND3 NAC domain): 0.0836 E-score

Sequence: TAGGTCAA
- binding signal (GST-ANAC055(1-171)): 0.077 E-score
- binding signal (GST-ATAF1 NAC domain): 0.145 E-score
- binding signal (GST-VND3 NAC domain): 0.0723 E-score
- binding signal (GST-WRKY1(266-371)): 0.482 E-score

Sequence: GGTCATAC
- binding signal (GST-NAP(1-166)): 0.108 E-score
- binding signal (GST-VND3 NAC domain): 0.115 E-score
- binding signal (GST-WRKY1(266-371)): 0.421 E-score

Sequence: ATAAGTCA
- binding signal (GST-NTL6(1-168)): 0.161 E-score
- binding signal [1]: 0.101 E-score
- binding signal (GST-VND3 NAC domain): 0.105 E-score
- binding signal (GST-WRKY1(266-371)): 0.443 E-score

Sequence: GACCGGAA
- binding signal (GST-ANAC092(1-176)): 0.0538 E-score
- binding signal (GST-ANAC019 NAC domain): 0.213 E-score
- binding signal (GST-ANAC055(1-171)): 0.0745 E-score
- binding signal (GST-NTL8 NAC domain): 0.0847 E-score
- binding signal (GST-VND7 NAC domain): 0.0568 E-score
- binding signal (GST-WRKY1(266-371)): 0.404 E-score

Sequence: ATGTTGAC
- binding signal (GST-ATAF1 NAC domain): 0.0521 E-score
- binding signal (GST-VND3 NAC domain): 0.0635 E-score
- binding signal (GST-WRKY1(266-371)): 0.474 E-score

Sequence: TAGTCAGA
- binding signal (GST-ATAF1 NAC domain): 0.0564 E-score
- binding signal (GST-VND3 NAC domain): 0.065 E-score
- binding signal (GST-WRKY1(266-371)): 0.428 E-score

Sequence: CATTGACG
- binding signal [1]: 0.149 E-score
- binding signal (GST-VND3 NAC domain): 0.08 E-score
- binding signal (GST-WRKY1(266-371)): 0.411 E-score

Sequence: TAGTCAAA
- binding signal (GST-ANAC055(1-171)): 0.136 E-score
- binding signal (GST-ATAF1 NAC domain): 0.272 E-score
- binding signal (GST-VND3 NAC domain): 0.105 E-score
- binding signal (GST-WRKY1(266-371)): 0.477 E-score

Sequence: AAGTTGAC
- binding signal (GST-ANAC055(1-171)): 0.0649 E-score
- binding signal (GST-ATAF1 NAC domain): 0.0834 E-score
- binding signal (GST-VND7 NAC domain): 0.0703 E-score
- binding signal (GST-WRKY1(266-371)): 0.476 E-score

Sequence: AGTCAGCC
- binding signal (GST-WRKY1(266-371)): 0.415 E-score
